These results are taken from PubChem BioAssay.

Calls of active or inactive are those of the source.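 How the source made its calls, unless noted: active means inhibition above 20% together with a positive visual image hit; inconclusive means visual image hit but inhibition not above 20%; inactive means no visual image hit.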

Experiment [1] can be described thus: inhibitors of TNFa-induced NFkB p65 translocation, primary screen, imaging, HUVEC, MLSMR starter and 10KST1 sets (AID 438).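 Further: compound added about 3h40 before a 20 min TNFalpha stimulation.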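 On inhibition: signal is the nuclear over cytoplasmic p65 intensity ratio per well.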 The note with it: HUVEC TNFa-induced p65 nuclear translocation; cell count: measured here: nuclei count (cytotoxicity indicator), at 2.08 µM; inhibition: at 2 µM, stronger effect = higher value, 0% TNFa-plus-vehicle, 100% no-TNFa wells.
Experiment [2] is described as follows: inhibitors of mutant huntingtin aggregation, primary screen, imaging, exon1htt(103Q)mCFP cells, high-content imaging (AID 483;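 active means visual image review flags a hit and inhibition of aggregation exceeds 20%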;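 further: compound exposure lasted 3 days before fixation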;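 on nuclei count: percent of the per-plate median nuclei count of sample wells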). Conditions: exon1htt(103Q)mCFP cell line, aggregate imaging, at 2 µM; inhibition of aggregation: stronger effect = higher value; nuclei count: measured here: cell count, toxicity.
The nature of experiment [3]: inhibitors of E-selectin induction by TNFa, primary screen, imaging, HUVEC, immunofluorescence, MLSMR starter and 10KST1 sets (AID 487;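 active means visually confirmed hit in the image check and inhibition above 20%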;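 on inhibition: signal is fraction of cell area covered by stained E-selectin grains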;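 on nuclei count: 100% = median nuclei count of all wells on the same plate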). The note with it: HUVEC TNFalpha-induced E-selectin immunofluorescence imaging, at 2 µM; inhibition: stronger effect = higher value; nuclei count: measured here: cell number, toxicity.
Experiment [4] has as its target Voltage-gated potassium channel subunit beta-2 (Rattus norvegicus) (UniProt P62483). Nature of the experiment: KvBeta enzyme negative modulators, primary screen, biochemical, NADPH fluorescence (AID 622;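 active means fluorescence slope higher than the sample average by over 3 SD, cut at about -0.22 in these data, passing the limit was not always enough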;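 further: slope of raw intensity against log time taken from 70 to 1610 s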). The note with it: recombinant KvBeta, 4-cyanobenzaldehyde reduction, at 10 µM, stronger effect = higher value.
Experiment [5] shares this target. Briefly: KvBeta positive modulators, primary screen, biochemical, NADPH fluorescence (AID 623;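 active means NADPH fluorescence slope more negative than the mean of all samples by about 3 SD, 99.7% confidence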;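 further: fluorescence intensity change per second fitted from 20 to 320 s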). Conditions: Recombinant KvBeta, NADPH fluorescence decrease slope, 10 min; at 10 µM; stronger effect = lower value.
The target in experiment [6] is Alpha-2C adrenergic receptor (Homo sapiens) (UniProt P18825). Briefly: modulators of alpha2C/GIRK thallium flux, primary screen, cell-based, HEK293 alpha2C/GIRK1/2 (AID 624;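 active means fluorescence slope after compound addition differing from the mean of all screened samples at 99.7% confidence, in either direction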;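 further: slope of fluorescence ratio to pre-addition baseline per second over 15 to 24 s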). Conditions: thallium flux BTC fluorescence, at 10 µM, actives lie on both sides.
Experiment [7] can be described thus: inhibitors of Sendai virus-induced IRF3 signaling, primary screen, TLR/RLR signaling modifier project, cell-based, Sendai virus stimulus, luciferase, 10K MLSCN set (AID 602276;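 active means inhibition at or above 50% at 10 µM; inactive means inhibition below 50%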;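 further: firefly luciferase from ISG56 promoter only with Renilla not read in this screen; 0% = Sendai virus plus DMSO and 100% = medium plus DMSO without virus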). Conditions: HEK293 RL24 IRF3 luciferase reporter, at 10 µM, stronger effect = higher value. (Reporter assays use an easily measured gene product as a stand-in for the process of interest.)
A short description of experiment [8]: inhibitors of poly I:C-induced TLR3 signaling, primary screen, cell-based, poly I:C stimulus, luciferase, 10K MLSCN set (AID 602277;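 active means inhibition of the reporter signal at or above 50%; inactive means inhibition below 50%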). Conditions: HEK293-TLR3 RL24 IRF3 luciferase reporter, at 10 µM, stronger effect = higher value.

Sequence of Alpha-2C adrenergic receptor (Homo sapiens) (P18825 whole entry, looked up): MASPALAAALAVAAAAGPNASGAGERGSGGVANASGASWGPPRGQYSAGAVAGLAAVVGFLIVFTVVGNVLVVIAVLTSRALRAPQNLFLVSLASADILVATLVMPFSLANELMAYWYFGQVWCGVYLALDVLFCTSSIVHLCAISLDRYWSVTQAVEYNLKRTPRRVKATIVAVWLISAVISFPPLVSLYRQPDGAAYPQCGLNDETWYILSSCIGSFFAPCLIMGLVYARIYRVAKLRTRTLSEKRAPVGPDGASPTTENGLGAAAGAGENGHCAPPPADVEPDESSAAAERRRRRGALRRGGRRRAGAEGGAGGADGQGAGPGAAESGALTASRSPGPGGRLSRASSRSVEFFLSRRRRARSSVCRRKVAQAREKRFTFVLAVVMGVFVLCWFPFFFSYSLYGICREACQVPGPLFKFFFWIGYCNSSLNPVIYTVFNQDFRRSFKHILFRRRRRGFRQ
Sequence of Voltage-gated potassium channel subunit beta-2 (Rattus norvegicus) (P62483 whole entry, looked up): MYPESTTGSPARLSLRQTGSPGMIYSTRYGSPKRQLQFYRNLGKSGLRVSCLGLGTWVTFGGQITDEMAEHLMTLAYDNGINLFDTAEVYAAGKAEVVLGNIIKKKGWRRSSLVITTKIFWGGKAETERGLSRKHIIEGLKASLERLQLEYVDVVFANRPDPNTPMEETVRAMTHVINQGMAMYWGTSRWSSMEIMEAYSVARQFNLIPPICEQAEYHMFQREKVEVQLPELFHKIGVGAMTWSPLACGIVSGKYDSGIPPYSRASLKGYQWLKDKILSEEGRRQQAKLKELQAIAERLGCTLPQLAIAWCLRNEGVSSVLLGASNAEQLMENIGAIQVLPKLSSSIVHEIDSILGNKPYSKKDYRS

The inhibition is the drop in the measured response relative to a control, in per cent. Take `COC(=O)c1ccccc1NC(=O)Cn1ccnc1`: in experiment [1], the cell count came to 310. Besides, the inhibition in experiment [1] was -5.7% (inactive); in experiment [3], -12% (inactive); in experiment [7] it was 5.19% (inactive); in experiment [8] it was 23.4% (inactive). For the same compound, the inhibition of aggregation in experiment [2] was 3.6% (inactive). The nuclei count is 78.1% in experiment [2] and 86.6% in experiment [3]. The fluorescence slope in experiment [4] was -0.591 (inactive). Besides, the NADPH fluorescence slope in experiment [5] is -6.8e-05 (inactive). Besides, in experiment [6], the slope is 0.00553 (inactive).

For `O=C(c1ccccc1)c1ccncc1`, the cell count in experiment [1] stood at 391. The inhibition was 7% (inactive) in experiment [1], -5.9% (inactive) in experiment [3], 19% (inactive) in experiment [7] and 27.8% (inactive) in experiment [8]. Further, in experiment [2], the inhibition of aggregation is -9.4% (inactive). Further, the nuclei count in experiment [2] amounted to 103%; in experiment [3] it was 119%. The fluorescence slope in experiment [4] is -0.399 (inactive). Also, in experiment [5], the NADPH fluorescence slope is -2.9e-05 (inactive). The slope in experiment [6] is 0.0031 (inactive).

Take `Cc1cccc(Cn2c(SCCN3CCCCC3)nc3c2c(=O)[nH]c(=O)n3C)c1`: the cell count in experiment [1] was found to be 497. Further, the inhibition is 6.4% (inactive) in experiment [1], 1.7% (inactive) in experiment [3], -12% (inactive) in experiment [7] and 3.02% (inactive) in experiment [8]. The inhibition of aggregation in experiment [2] is -13.5% (inactive). The figures for the nuclei count in experiment [2] and in experiment [3] were 82.4% and 95.1%, respectively. Further, the fluorescence slope in experiment [4] was -0.442 (inactive). Moreover, in experiment [5], the NADPH fluorescence slope was 3.2e-05 (inactive). The slope in experiment [6] was 0.00451 (inactive).

For `Cc1ccc(-c2nc(=S)c3c(n2Cc2ccco2)CCCC3)cc1`, the cell count in experiment [1] came to 320. The inhibition is 1% (inactive) in experiment [1], -22.3% (inactive) in experiment [3], 16% (inactive) in experiment [7] and 27.9% (inactive) in experiment [8]. Also, the inhibition of aggregation in experiment [2] is -7.2% (inactive). For the same compound, the nuclei count is 77.9% in experiment [2] and 85.5% in experiment [3]. The fluorescence slope in experiment [4] was -0.485 (inactive). Also, the NADPH fluorescence slope in experiment [5] was -0.00017 (inactive). In addition, the slope in experiment [6] is 0.00678 (inactive).

Turning to `COCCCN(Cc1ccccn1)S(=O)(=O)Cc1ccccc1`, the cell count in experiment [1] came to 510. Moreover, the inhibition is -9.9% (inactive) in experiment [1], 10% (inactive) in experiment [3], 3.22% (inactive) in experiment [7] and 15.9% (inactive) in experiment [8]. In experiment [2], the inhibition of aggregation is 4.7% (inactive). Moreover, the nuclei count is 97.4% in experiment [2] and 102% in experiment [3]. Moreover, the fluorescence slope in experiment [4] was -0.517 (inactive). Besides, the NADPH fluorescence slope in experiment [5] was 8e-06 (inactive). The slope in experiment [6] is 0.00578 (inactive).

On to `CCN(CC)C(=O)CSc1nnc(-c2cc(OC)cc(OC)c2)o1`, for which, in experiment [1], the cell count stood at 733. For the same compound, the inhibition in experiment [1] is 0.6% (inactive); in experiment [3], 19.1% (inactive); in experiment [7], 8.18% (inactive); in experiment [8], 2.13% (inactive). Moreover, the inhibition of aggregation in experiment [2] was 10.3% (inactive). For the same compound, the figures for the nuclei count in experiment [2] and in experiment [3] were 100% and 109%, respectively. In addition, in experiment [4], the fluorescence slope was -0.413 (inactive). In addition, in experiment [5], the NADPH fluorescence slope is -4.5e-05 (inactive). The slope in experiment [6] was 0.00522 (inactive).

Consider `Clc1ccc(C2Nc3ccccc3-n3cccc32)cc1` (centres undefined), for which the cell count in experiment [1] was found to be 637. Also, the inhibition in experiment [1] was -1.6% (inactive); in experiment [3] it was -44.3% (inactive); in experiment [7], 5.43% (inactive); in experiment [8] it was 18.8% (inactive). Moreover, the inhibition of aggregation in experiment [2] is 8.6% (inactive). The values for the nuclei count in experiment [2] and in experiment [3] were 109% and 104%, respectively. In addition, in experiment [4], the fluorescence slope is -0.301 (inactive). Moreover, the NADPH fluorescence slope in experiment [5] was 2.7e-06 (inactive). Besides, the slope in experiment [6] was 0.00628 (inactive).

On to `CCOC(=O)CNC(=O)CSc1nc(N(C)C)nc(N2CCOCC2)n1`, for which, in experiment [1], the cell count is 580. Besides, the inhibition in experiment [1] is 5.1% (inactive); in experiment [3] it was -71.8% (inactive); in experiment [7] it was 18.7% (inactive); in experiment [8], 26.3% (inactive). Besides, in experiment [2], the inhibition of aggregation was -7.9% (inactive). Moreover, the nuclei count in experiment [2] stood at 110%; in experiment [3], 111%. In addition, in experiment [4], the fluorescence slope is -0.517 (inactive). In addition, in experiment [5], the NADPH fluorescence slope is -4e-05 (inactive). In addition, the slope in experiment [6] was 0.00497 (inactive).

In the case of `O=C(CSc1nnnn1-c1ccccc1Cl)Nc1ccc2c(c1)OCCO2`, in experiment [1], the cell count stood at 660. Moreover, the inhibition in experiment [1] was -3.4% (inactive); in experiment [3] it was -55% (inactive); in experiment [7], 15.2% (inactive); in experiment [8] it was 30.5% (inactive). Besides, the inhibition of aggregation in experiment [2] is 3.2% (inactive). For the same compound, the nuclei count in experiment [2] was found to be 107%; in experiment [3], 118%. Moreover, the fluorescence slope in experiment [4] was -0.548 (inactive). In experiment [5], the NADPH fluorescence slope is -5.9e-05 (inactive). Moreover, the slope in experiment [6] was 0.00706 (inactive).

Consider `O=C(CSc1nnc2ccccn12)NCCN1C(=O)CSC1=O`, for which the cell count in experiment [1] stood at 701. The inhibition in experiment [1] is -2.8% (inactive); in experiment [3], -218% (inactive); in experiment [7] it was 7.75% (inactive); in experiment [8], 2.81% (inactive). For the same compound, the inhibition of aggregation in experiment [2] is -2.4% (inactive). Besides, the nuclei count came to 94.1% in experiment [2] and 130% in experiment [3]. The fluorescence slope in experiment [4] was -0.608 (inactive). Also, the NADPH fluorescence slope in experiment [5] was -5.5e-06 (inactive). Besides, the slope in experiment [6] is 0.00611 (inactive).

`CC(=O)Nc1ccc(S(=O)(=O)Nc2nc3ccccc3nc2N2CCCC2)cc1`: in experiment [1], the cell count worked out at 369. For the same compound, the inhibition is 3.2% (inactive) in experiment [1], -42.3% (inactive) in experiment [3], 20.8% (inactive) in experiment [7] and 21.3% (inactive) in experiment [8]. Further, the inhibition of aggregation in experiment [2] is 10.6% (inactive). In addition, the nuclei count in experiment [2] was 106%; in experiment [3], 128%. In experiment [4], the fluorescence slope was -0.593 (inactive). In addition, in experiment [5], the NADPH fluorescence slope is 2.1e-06 (inactive). In experiment [6], the slope is 0.00326 (inactive).

For `CCOC(=O)C(C)(C)Sc1nc2c(cnn2-c2ccc(Cl)cc2)c(=O)[nH]1`, the cell count in experiment [1] worked out at 623. The inhibition in experiment [1] was -5.2% (inactive); in experiment [3], -27.2% (inactive); in experiment [7], 9.09% (inactive); in experiment [8], 16.7% (inactive). Also, the inhibition of aggregation in experiment [2] was -10.2% (inactive). Further, the values for the nuclei count in experiment [2] and in experiment [3] were 119% and 102%, respectively. Besides, the fluorescence slope in experiment [4] is -0.59 (inactive). The NADPH fluorescence slope in experiment [5] is -5e-05 (inactive). Further, in experiment [6], the slope was 0.00733 (inactive).

`CCOc1ncccc1C(=O)Nc1ccc(Cl)cc1`: the cell count in experiment [1] turned out to be 861. The inhibition in experiment [1] was -15% (inactive); in experiment [3], -36.9% (inactive); in experiment [7], 10.1% (inactive); in experiment [8], 35.6% (inactive). Also, the inhibition of aggregation in experiment [2] was -9.2% (inactive). Also, the nuclei count in experiment [2] amounted to 121%; in experiment [3], 105%. Further, in experiment [4], the fluorescence slope is -0.44 (inactive). For the same compound, in experiment [5], the NADPH fluorescence slope was -3.2e-06 (inactive). The slope in experiment [6] was 0.0068 (inactive).

For `CCOC(=O)c1ccc(NC(=O)CSc2n[nH]c(-c3ccncc3)n2)cc1`, in experiment [1], the cell count amounted to 590. The inhibition in experiment [1] is -1.9% (inactive); in experiment [3], -26.4% (inactive); in experiment [7] it was -5.95% (inactive); in experiment [8], -15.4% (inactive). The inhibition of aggregation in experiment [2] is 7.2% (inactive). The figures for the nuclei count in experiment [2] and in experiment [3] were 99.9% and 110%, respectively. Further, the fluorescence slope in experiment [4] was -0.592 (inactive). Moreover, the NADPH fluorescence slope in experiment [5] was -3.8e-05 (inactive). Further, the slope in experiment [6] was 0.00612 (inactive).
